Structures are written as SMILES. About 14,000 (4.5%) of roughly 310,000 compounds showed an effect of 50% or more. The effect is printed as a negative number. Only a selection was taken, and strong results are over-represented in it overall.
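Further: peak tail current of the secondary pulse compared with the same well before compound.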

human ether-à-go-go-related gene (hERG) potassium channel, sequence (Q12809 whole entry, looked up): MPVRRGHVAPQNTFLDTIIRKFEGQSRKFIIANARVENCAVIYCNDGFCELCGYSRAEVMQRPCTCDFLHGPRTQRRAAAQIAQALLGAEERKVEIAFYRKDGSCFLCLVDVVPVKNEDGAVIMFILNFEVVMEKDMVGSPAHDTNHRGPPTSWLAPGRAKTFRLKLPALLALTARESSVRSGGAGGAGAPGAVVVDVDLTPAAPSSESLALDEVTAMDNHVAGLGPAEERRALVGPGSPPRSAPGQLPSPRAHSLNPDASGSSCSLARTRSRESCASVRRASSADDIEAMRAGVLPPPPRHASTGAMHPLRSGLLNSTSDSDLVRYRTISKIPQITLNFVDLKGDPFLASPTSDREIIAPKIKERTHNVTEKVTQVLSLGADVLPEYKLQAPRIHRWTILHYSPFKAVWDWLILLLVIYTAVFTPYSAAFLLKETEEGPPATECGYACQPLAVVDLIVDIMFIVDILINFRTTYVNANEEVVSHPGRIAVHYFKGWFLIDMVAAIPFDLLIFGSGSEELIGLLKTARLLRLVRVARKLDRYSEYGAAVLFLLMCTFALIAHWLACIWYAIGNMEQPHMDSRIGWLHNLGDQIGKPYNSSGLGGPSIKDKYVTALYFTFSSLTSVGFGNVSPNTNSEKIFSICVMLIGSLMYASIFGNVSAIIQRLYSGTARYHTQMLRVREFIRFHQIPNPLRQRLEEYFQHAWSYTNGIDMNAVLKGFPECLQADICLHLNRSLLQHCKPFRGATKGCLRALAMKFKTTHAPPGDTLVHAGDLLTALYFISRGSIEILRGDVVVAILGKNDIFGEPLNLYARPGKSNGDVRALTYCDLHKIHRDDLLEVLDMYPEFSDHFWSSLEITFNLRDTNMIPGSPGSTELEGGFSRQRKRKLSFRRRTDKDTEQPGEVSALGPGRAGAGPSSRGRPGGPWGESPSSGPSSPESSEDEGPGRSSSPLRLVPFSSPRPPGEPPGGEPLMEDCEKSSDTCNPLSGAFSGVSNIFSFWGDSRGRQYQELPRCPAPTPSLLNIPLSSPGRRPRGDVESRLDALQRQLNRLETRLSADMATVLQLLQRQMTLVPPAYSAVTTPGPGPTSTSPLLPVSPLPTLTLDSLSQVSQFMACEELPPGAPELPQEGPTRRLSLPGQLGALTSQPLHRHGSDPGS

This test has as its target human ether-à-go-go-related gene (hERG) potassium channel (human, UniProt Q12809). Briefly: primary screen, population patch clamp on CHO cells stably expressing hERG; higher = less effect of the substance.
Turning to `COc1ccc(OC)c(Nc2nnc(C)c(=O)[nH]2)c1`, the “hERG current change (%, negative = inhibition) at 10uM” value was 6.27%.
Turning to `CCCCNC(=O)Nc1c(C(=O)OCC)[nH]c2ccccc12`, the “hERG current change (%, negative = inhibition) at 10uM” value was 6.83%.
The figure for `O=C(NC1CONC1=O)OCC(Cl)(Cl)Cl` (stereo not drawn) is 8.91%; for `C=CCN(Cc1nc(-c2ccccc2)no1)C(=O)c1ccoc1C` it is -4.69%; for `CN(C)CCCn1c(=O)n(Cc2ccccc2)c(=O)c2c3c(sc21)CCCCC3` it is -58.9%.
The figure for `O=C(c1ccc(=O)oc1)N1CCN(C(c2ccccc2)c2ccccc2)CC1` is -32.2%; for `COc1ccccc1N1CCN(S(=O)(=O)c2ccc(-n3cnnn3)cc2)CC1` it is -72%; for `Cc1cc2nccc(-c3ccccn3)n2n1` it is 28.3%.
The result for `OCC1(CCc2ccccc2)CCCN(CCCC(F)(F)F)C1` (stereo not drawn) reads -51.7%; that for `Cc1ccc(S(=O)(=O)N2CCOCC2)cc1NC(=O)CSc1nnc2cc(C)c3ccccc3n12`, -61.8%.
With `CC1C/C(=C/c2ccncc2)C(=O)/C(=C/c2ccncc2)C1` (stereo not drawn), the “hERG current change (%, negative = inhibition) at 10uM” value is on record as -41.9%.
As for `COc1nc(N/N=C/c2cc3c(cc2Br)OCO3)nc(N2CCOCC2)n1`, the “hERG current change (%, negative = inhibition) at 10uM” value was -27.8%.
The figure for `CCOc1cc(N2CCOCC2)c(OCC)cc1NC(=O)CN1CCN(Cc2ccc3c(c2)OCO3)CC1.Cl` is -55.8%.
The figure for `Cc1cc(C)nc(N/N=C/c2cn[nH]c2-c2ccc(F)cc2)n1` is 8.66%; for `Cc1cc(S(=O)(=O)NCC(C)C)ccc1OCC(=O)NCc1ccco1` it is -73.4%.
The result for `CCc1ccccc1NS(=O)(=O)c1cc(C)ccc1OC` reads -5.89%; that for `O=C(NC(=S)NN1CCCCC1c1cccnc1)c1ccc(Cl)cc1Cl` (stereo not drawn), -6.98%; that for `O=C(COc1ccc(Cl)cc1Cl)Nc1ccc(CN2CCOCC2)cc1`, 15.4%.
Consider `COc1cccc(NC(=O)COc2cccc(-n3cnnn3)c2)c1`, for which the “hERG current change (%, negative = inhibition) at 10uM” value is -50.8%.
`Cc1nnc(-c2ccc(Cl)cc2)nc1NCCN(C)C`: the “hERG current change (%, negative = inhibition) at 10uM” value is listed as -38.9%.
The figure for `CC(C)NS(=O)(=O)c1ccc(CCC(=O)Nc2ccc3c(c2)OCO3)cc1` is 1.66%.
The result for `O=C(Cn1nc(C(F)F)cc1C(F)F)N/N=C/c1ccc2c(c1)OCO2` reads 24.7%; that for `COc1ccc(CNC(=O)C/C(C)=N/NC(=O)c2ccc(OC)cc2OC)cc1`, -10.5%.
On to `Cc1ccccc1NC(=O)Cn1nc(C(F)(F)F)cc1C1CC1`, for which the “hERG current change (%, negative = inhibition) at 10uM” value is 8.48%.
The figure for `COc1ccc(C(=O)Nc2c(N)nc(SCC(=O)N3CCCCCC3)[nH]c2=O)cc1OC` is 0.918%; for `O=C(NCc1cccs1)c1cnc(Cl)c(Cl)c1` it is 11.7%; for `Cc1nc([N+](=O)[O-])cn1CC(=O)c1ccc(F)cc1` it is 10.5%.

Source of the values: PMC4336329 (PLoS ONE, 2015).
